Measured values published in PubChem BioAssay.
Several values for one entry are separate records, joined by “and”; a condition that tells them apart may be missing. Equal entries are not always repeated. Records with an inconclusive call do not appear. Activity calls are given as the source filed them.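 The calls were made as follows, unless noted: active = compounds whose cell count with miR-34 switched on is under 0.7 times the count with it off; inactive = the rest.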

Legend:
[1] = P. berghei load reduction in hepatocytes – cell-based, HepG2, luciferase luminescence, HepG2 viability, primary screen (AID 624349; in the data active = parasite load remaining mostly below about 12%, no sharp cut-off; inactive = mostly above about 10%;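 also: 100% = mean of DMSO negative control wells on the same plate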); conditions: P. berghei liver stage in HepG2, luciferase luminescence, concentration not given here; parasite load remaining: stronger effect = lower value; viability: measured here: HepG2 viability without parasites
[2] = Wnt pathway potentiators raising nuclear beta-catenin – imaging, WNT3A-conditioned medium, mouse C2C12, NPC library, primary screen (AID 1117326; in the data active = nuclear beta-catenin stimulation mostly above about 4.2%, no sharp cut-off; inactive = mostly below about 10%; also: reference of the scale not given here); conditions: stronger effect = higher value
[3] = stimulators of insulin release from INS-1E, primary screen, cell-based, 5 mM glucose, NPC library (AID 1117329;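 active = compound raises insulin release from rat beta cells at 5 mM glucose, no numeric limit stated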; also: reference of the scale not given here); conditions: rat INS-1E insulin secretion, at 10 µM, stronger effect = higher value
[4] = growth inhibition of GSK3B-pretreated HCT116 cells – cell-based, CellTiter-Glo, 0.2 to 20 µM (AID 1117336;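 active = compounds lowering colon cancer cell viability after pretreatment blocking the GSK3B kinase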); conditions: HCT116 viability after GSK3B inhibitor, at 20 µM, stronger effect = higher value
[5] = inhibition of endothelial tube formation, primary screen, imaging, VEGF stimulated, CD31 staining, tube area, NPC library (AID 1117340;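 active = compound that reduces growth-factor-driven endothelial tube area in a mixed cell culture, no cutoff stated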); conditions: VEGF-stimulated ADSC/ECFC co-culture, at 10 µM, stronger effect = higher value
[6] = GLP1 release stimulators, primary, NCI-H716, NPC library (AID 1117341;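 active = compound raises GLP1 secretion from the human gut endocrine cells, with no numeric limit stated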; also: reference of the scale not given here); conditions: NCI-H716 cells, at 10 µM, stronger effect = higher value
[7] = HCT116 colon cancer cell growth inhibition, primary screen, CellTiter-Glo luminescence, NPC library (AID 1117342;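 active = compounds that lower survival of HCT116 colon cancer cells in the luminescence readout, no numeric limit stated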); conditions: at 20 µM (top of the series)
[8] = reduced SW480 viability measured with CellTiter-Glo, NPC library, primary (AID 1117343;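 active = compounds that lower viability of the colon cancer cells in the luminescence readout, with no numeric limit stated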); conditions: CellTiter-Glo luminescence; at 20 µM (top of the series) unless noted
[9] = NPC library primary testing for decreased DLD-1 cell viability via CellTiter-Glo (AID 1117346;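 active = compounds that lower survival of DLD-1 colon cancer cells in the luminescence readout, no cutoff given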); conditions: DLD-1 viability, CellTiter-Glo luminescence; at 20 µM (top of the series)
[10] = tested on: Aerobactin synthetase IucA (Klebsiella pneumoniae); test: inhibition of K. pneumoniae IucA enzyme – biochemical, Tocris library, absorbance (AID 1345561; call rule not given here;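 also: 100% = enzyme without compound and 0% = no enzyme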); conditions: purified IucA enzyme assay, absorbance (OD) read-out; stronger effect = lower value;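 tested at 8 µM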
[11] = viability loss with induced miR-34 in A549 – imaging, A549 dox-inducible miR-34, nuclei and caspase counts, primary screen (AID 1347080); conditions: A549 miR-34 inducible, Hoechst nuclei count, 48 h
[12] = MELAS cybrid and Rieske KO viability enhancers – cell-based, MELAS cybrids, Rieske KO mouse fibroblasts, CellTiter-Glo, primary screen (AID 1508586;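 active = mean z-score across replicates of 1.96 or higher in either the MELAS or the Rieske mutant cell line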;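 also: z relative to plate mean and SD of compound and empty wells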); conditions: low glucose
[13] = galactose survival enhancers in mitochondrial complex I cybrids – cell-based, galactose medium, ATP luminescence, primary screen (AID 1645843;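 active = z-score of at least 1.8 in each of two replicates, scored against plate mean and spread of sample wells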;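 also: positive z means more ATP and so rescue of galactose-driven cybrid death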); conditions: complex I mutant cybrid cells, 72 h, stronger effect = higher value
[14] = viability loss in pontine glioma line – cell-based, SU-DIPG-XVII, MIPE5.0, CellTiter-Glo, qHTS, dose response (AID 1347060; cut-off not given, nearly all actives have AC50 up to about 26 µM;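 as to AC50: cells exposed to compound for 48 hours before viability readout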); conditions: CellTiter-Glo ATP luminescence
[15] = viability loss in pontine glioma line – cell-based, SU-DIPG-XIII, MIPE4.0, CellTiter-Glo, qHTS, dose response (AID 1347061; cut-off not given, nearly all actives have AC50 up to about 37 µM;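 also: cells exposed to compound for 48 hours before readout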); conditions: CellTiter-Glo ATP luminescence
[16] = growth inhibition of DIPG cells – cell-based, MIPE5.0 library, qHTS (AID 1347068; cut-off not given, nearly all actives have IC50 up to about 30 µM;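 as to IC50: cells exposed to compound for 48 hours before viability readout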); conditions: SU-DIPG-XXV viability
[17] = viability loss in pontine glioma line – cell-based, JHH-DIPG-1, MIPE4.0, CellTiter-Glo, qHTS, dose response (AID 1347062; cut-off not given, nearly all actives have AC50 up to about 27 µM); conditions: JHH-DIPG-1 viability, CellTiter-Glo ATP luminescence
[18] = stronger effect = lower value, cell number ratio, induced over uninduced
[19] = measured here: relative caspase fold change +Dox/-Dox
[20] = measured here: total cells with miR-34 induction, stronger effect = lower value
[21] = measured here: total cells without miR-34 induction
[22] = MELAS cybrid survival, CellTiter-Glo 48 h, stronger effect = higher value
[23] = Rieske KO mouse fibroblast survival, CellTiter-Glo 72 h

For `Cc1ccc2c(c1)c1c3n2CCNC3CCC1` (stereo not given), the parasite load remaining [1] was 192% (inactive), the viability [1] was 76.9% and the nuclear beta-catenin stimulation ([2]; at 10 µM) was 3% (inactive). For the same compound, the nuclear beta-catenin stimulation ([2]; stimulation, at 2 µM) was 2%, the insulin secretion stimulation [3] was 0.5% (inactive) and the viability decrease [4] was -63.6% (inactive). For the same compound, the tube area decrease [5] was 18.5% (inactive), the GLP1 secretion stimulation [6] was 11.2% (inactive) and the inhibition of viability [7] was 44% (inactive). For the same compound, the viability decrease (inhibition) [8] was 73.4% (active), the viability decrease (inhibition) [9] was 29.4% (inactive) and the remaining activity [10] was 98.7% (inactive). The fold change [11, 18] was 0.931 (inactive) and 0.909 (inactive), the fold change [11, 19] was 0.816 and 0.659 and the cell count [11, 20] was 8540 and 8100. The cell count [11, 21] was 9170 and 8920, the z-score [12, 22] was 0.468 (inactive) and the z-score [12, 23] was -0.847. The z-score [13] was -0.41 (inactive).
With `C1COC(NC(C2CC2)C2CC2)=N1` the parasite load remaining [1] was 46.7% (inactive), the viability [1] was 103% and the nuclear beta-catenin stimulation ([2]; at 10 µM) was 0.2% (inactive). For the same compound, the nuclear beta-catenin stimulation ([2]; stimulation, at 2 µM) was -0.7%, the insulin secretion stimulation [3] was 1.6% (inactive) and the viability decrease [4] was -1.8% (inactive). The tube area decrease [5] was -7.6% (inactive), the GLP1 secretion stimulation [6] was 1.5% (inactive) and the inhibition of viability [7] was 5.7% (inactive). The viability decrease (inhibition) [8] was -4% (inactive), the viability decrease (inhibition) [9] was 7.9% (inactive) and the remaining activity [10] was 98.2% (inactive). The outcome [14] was “inactive”, the outcome [15] was “inactive” and the outcome [16] was “inactive”. For the same compound, the fold change [11, 18] was 0.947 (inactive) and 0.935 (inactive) and 0.925 (inactive), the fold change [11, 19] was 1.18 and 0.627 and 1.06 and the cell count [11, 20] was 9720 and 9420 and 10200. The cell count [11, 21] was 10300 and 10100 and 11000, the z-score [12, 22] was 0.462 (inactive) and the z-score [12, 23] was 0.9. For the same compound, the z-score [13] was 0.365 (inactive) and -0.285 (inactive) and 0.8 (inactive).
With `CCc1cc(Cl)c(OC)c(C(=O)NC[C@@H]2CCCN2CC)c1O` the parasite load remaining [1] was 103% (inactive), the viability [1] was 87.5% and the nuclear beta-catenin stimulation ([2]; at 10 µM) was 4.5% (inactive). For the same compound, the nuclear beta-catenin stimulation ([2]; stimulation, at 2 µM) was 1.7%, the insulin secretion stimulation [3] was 5.2% (inactive) and the viability decrease [4] was -86.7% (inactive). For the same compound, the tube area decrease [5] was 2.8% (inactive), the GLP1 secretion stimulation [6] was 5.8% (inactive) and the inhibition of viability [7] was 51.9% (active). The viability decrease (inhibition) [8] was 58.3% (active), the viability decrease (inhibition) [9] was 14.4% (inactive) and the remaining activity [10] was 112% (inactive). For the same compound, the fold change [11, 18] was 0.835 (inactive) and 0.921 (inactive), the fold change [11, 19] was 0.937 and 0.744 and the cell count [11, 20] was 7860 and 8160. The cell count [11, 21] was 9410 and 8850, the z-score [12, 22] was 0.117 (inactive) and the z-score [12, 23] was 0.179. For the same compound, the z-score [13] was -0.605 (inactive).
In the case of `OC(CN1CCC(Cc2ccc(F)cc2)CC1)c1ccc(Cl)cc1` (stereo not given), the nuclear beta-catenin stimulation ([2]; at 10 µM) is reported as 2% (inactive), the nuclear beta-catenin stimulation ([2]; stimulation, at 2 µM) is reported as 2.8% and the insulin secretion stimulation [3] is reported as 2.2% (inactive). The viability decrease [4] was 78.9% (active), the tube area decrease [5] was -4.2% (inactive) and the GLP1 secretion stimulation [6] was 2.9% (inactive). For the same compound, the inhibition of viability [7] was 78.6% (active), the viability decrease (inhibition) [8] was 67.1% (active) and the viability decrease (inhibition) [9] was 75.2% (active). For the same compound, the remaining activity [10] was 78.5% (inactive), the outcome [15] was “inactive” and the fold change [11, 18] was 1.15 (inactive) and 0.894 (inactive). The fold change [11, 19] was 0.858 and 1.23, the cell count [11, 20] was 6880 and 8360 and the cell count [11, 21] was 6000 and 9350. For the same compound, the z-score [13] was -0.6 (inactive) and 0.185 (inactive).
In the case of `CCOC(=O)[C@H](CCc1ccccc1)N[C@@H](C)C(=O)N1Cc2cc(OC)c(OC)cc2C[C@H]1C(=O)O`, the nuclear beta-catenin stimulation ([2]; at 10 µM) is reported as -0.5% (inactive), the nuclear beta-catenin stimulation ([2]; stimulation, at 2 µM) is reported as 1.6% and the insulin secretion stimulation [3] is reported as 0.3% (inactive). For the same compound, the viability decrease [4] was -1.4% (inactive), the tube area decrease [5] was 78.4% (active) and the GLP1 secretion stimulation [6] was 0.3% (inactive). For the same compound, the inhibition of viability [7] was 6.7% (inactive), the viability decrease (inhibition) [8] was -2.3% (inactive) and the viability decrease (inhibition) [9] was 3.7% (inactive). For the same compound, the remaining activity [10] was 110% (inactive), the fold change [11, 18] was 0.937 (inactive) and the fold change [11, 19] was 1.79. The cell count [11, 20] was 7700, the cell count [11, 21] was 8220 and the z-score [13] was -0.04 (inactive).
For `CN1CC(=O)N/C1=N/C(=O)Nc1cccc(Cl)c1`, the nuclear beta-catenin stimulation ([2]; at 10 µM) was 0.5% (inactive), the nuclear beta-catenin stimulation ([2]; stimulation, at 2 µM) was -0.6% and the insulin secretion stimulation [3] was -2.5% (inactive). For the same compound, the viability decrease [4] was -6.65% (inactive), the tube area decrease [5] was -5.1% (inactive) and the GLP1 secretion stimulation [6] was 4.2% (inactive). For the same compound, the inhibition of viability [7] was -16.7% (inactive), the viability decrease (inhibition) [8] was 45.2% (inactive) and the viability decrease (inhibition) [9] was 3.8% (inactive). For the same compound, the remaining activity [10] was 109% (inactive), the fold change [11, 18] was 0.899 (inactive) and the fold change [11, 19] was 1.49. For the same compound, the cell count [11, 20] was 8750, the cell count [11, 21] was 9740 and the z-score [13] was 0.46 (inactive).
In the case of `CC[N+](CC)(CC)CCOc1ccc(/C=C/c2ccccc2)cc1`, the nuclear beta-catenin stimulation ([2]; at 10 µM) is reported as 0.4% (inactive), the nuclear beta-catenin stimulation ([2]; stimulation, at 2 µM) is reported as -0.8% and the insulin secretion stimulation [3] is reported as 1.3% (inactive). For the same compound, the viability decrease [4] was -35.4% (inactive), the tube area decrease [5] was 82.5% (active) and the GLP1 secretion stimulation [6] was -1.8% (inactive). For the same compound, the inhibition of viability [7] was 46.8% (inactive), the viability decrease (inhibition) [8] was -6% (inactive) and the viability decrease (inhibition) [9] was 56.2% (active). The remaining activity [10] was 112% (inactive), the fold change [11, 18] was 1.12 (inactive) and 0.929 (inactive) and the fold change [11, 19] was 0.542 and 0.715. The cell count [11, 20] was 2640 and 2410, the cell count [11, 21] was 2350 and 2590 and the z-score [13] was -1.29 (inactive) and -0.77 (inactive).
With `C[C@@H](NCCCc1cccc(C(F)(F)F)c1)c1cccc2ccccc12` the nuclear beta-catenin stimulation ([2]; at 10 µM) was 35.9% (inactive), the nuclear beta-catenin stimulation ([2]; stimulation, at 2 µM) was -0.4% and the insulin secretion stimulation [3] was 0.2% (inactive). The viability decrease [4] was 101% (active), the tube area decrease [5] was 99.6% (active) and the GLP1 secretion stimulation [6] was 20.5% (active). For the same compound, the inhibition of viability [7] was 102% (active), the viability decrease (inhibition) [8] was 123% (active) and the viability decrease (inhibition) [9] was 104% (active). For the same compound, the AC50 [14] was 16.6 µM (active), the outcome [15] was “inactive” and the outcome [17] was “inactive”. For the same compound, the IC50 [16] was 20.9 µM (active), the fold change [11, 18] was 0.971 (inactive) and the fold change [11, 19] was 0.761. The cell count [11, 20] was 5970, the cell count [11, 21] was 6150 and the z-score [12, 22] was -0.442 (inactive). It also gave a z-score [12, 23] of 0.442.
In the case of `CCC(CC)(CC(=O)Nc1cccc(/C=C/c2nc(C3CCC3)cs2)c1)C(=O)O`, the nuclear beta-catenin stimulation ([2]; at 10 µM) is reported as 0% (inactive), the nuclear beta-catenin stimulation ([2]; stimulation, at 2 µM) is reported as 0.1% and the insulin secretion stimulation [3] is reported as 1% (inactive). The viability decrease [4] was 96.6% (active), the tube area decrease [5] was 5.4% (inactive) and the GLP1 secretion stimulation [6] was 1.7% (inactive). The inhibition of viability [7] was 42.9% (inactive), the viability decrease (inhibition) [8] was 41% (inactive) and the viability decrease (inhibition) [9] was 70.9% (active). The remaining activity [10] was 89.3% (inactive), the fold change [11, 18] was 0.829 (inactive) and the fold change [11, 19] was 1.27. For the same compound, the cell count [11, 20] was 7300, the cell count [11, 21] was 8810 and the z-score [13] was 2.4 (active).
